In PubChem BioAssay (EPA / NIEHS) one finds AC50 and outcome data, which are given here for 30 compounds.

Structures are written as SMILES. “And” between values parts separate entries of the source, which are not always exact repeats. Identical values can stand only once. The source made the active and inactive calls. The calls were made as follows: active = hit-call score of the fitted dose curve at least 0.9, where 1 is the maximum; inactive = score below 0.9.

The term AC50 denotes the midpoint of the concentration-response curve, whichever way the signal moves.

Read-out in the assay: Interleukin 17F (IL17F), IL17F (gene 112744)
The experiment in a line: BSK_BT_xIL17F: BioMAP Diversity Plus: BT Assay for Interleukin 17F (IL17F) Biomarker Activity (AID 2284243). The note with it: primary human B cells with PBMC. The procedure: BSK_BT is a cell-based, multiplexed-readout assay that uses B cell and peripheral blood mononuclear cells, a human vascular primary cell co-culture, with measurements taken at 24 hours after chemical dosing in a microplate: 96-well plate.BSK_BT_xIL17F is an assay component measured in the BSK_BT assay. It measures secreted IL-17F related to regulation of gene expression using LumineX xMAP technology.Data from the assay component BSK_BT_xIL17F was analyzed at the endpoint, BSK_BT_xIL17F, in the positive analysis fitting direction relative to DMSO as the negative control and baseline of activity. Using a type of cytokine quantitation reporter, gain or loss-of-signal activity can be used to understand protein changes. To generalize the intended target to other relatable targets, this assay endpoint is annotated to the 'cytokine' intended target family, where the subfamily is 'interleukins'.
The levels of cell surface (or secreted, indicated by the prefix "s") biomarker endpoints were measured by ELISA. Overt cytotoxicity to cells in confluent adherent cultures (all systems other than the BT system) was assessed by measuring total protein levels using sulforhodamine B (SRB) staining in parallel cultures at the time of biomarker measurements, indicated as SRB endpoints. For proliferation assays for adherent cell types, individual cell types are cultured at sub-confluence and relative cell numbers quantified by SRB staining at time points optimized for each system (48 h: 3C and CASM3C systems; 72 h: BT and HDF3CGF systems; 96 h: SAg system). SRB was performed by staining cells with 0.1% SRB after fixation with 10% TCA and reading wells at 560 nm.Viability and proliferation of PBMC (T cells) was quantified by Alamar Blue reduction for the SAg and BT systems. For PBMC viability (referred to as PBMC Cytotoxicity within the assay endpoint names), cells were plated (75,000/well in a 96-well plate) and then chemical samples added for 1 h before addition of activators, SEB and TSST-1 (20 ng/mL final concentration each). Cells were incubated for 90 h. Then, Alamar Blue (20 uL/well) (Invitrogen, Cat DAL1100) was added for 6 h, and the plates were read with a fluorescence microplate reader at 546/580 nm (excitation/emission). For PBMC proliferation, cells were plated and activated as above but incubated for only 16 h prior to addition of Alamar Blue. Plates were read after 6 h.
As for `Nc1ccc(-c2ccc(N)c(N)c2)cc1N`, the AC50 is 23.6 µM (active).
For `c1ccc(Nc2ccc3ccccc3c2)cc1`, the AC50 was 30.8 µM (active).
Take `O=S(=O)(c1ccccc1)c1ccccc1`: the outcome was inactive.
Take `CCc1cc(C)cc(CC)c1-c1c(OC(=O)C(C)(C)C)n2n(c1=O)CCOCC2`: the result was inactive.
The same measure, in the same setting: for `Oc1cc(Cl)ccc1Cl` the value was “inactive”; for `O=c1c2ccccc2c(=O)c2c1cc(Cl)c1[nH]c3c([nH]c12)c(Cl)cc1c(=O)c2ccccc2c(=O)c13`, “inactive”.
On to `CCCCCCCCCCCC#N`, for which the result was inactive.
For the compound `COC(C)(C)CCC[C@H](C)C/C=C/C(C)=C/C(=O)OC(C)C`, the AC50 is 24.4 µM (active).
Turning to `COCC(=O)N(c1c(C)cccc1C)N1CCOC1=O`, the outcome was inactive.
For `O=P1(NCCCl)OCCCN1CCCl` (stereo not given), the outcome was inactive.
Regarding `CC(C)COP(=O)(OCC(C)C)OCC(C)C`, the outcome was inactive.
Take `O=c1[nH]c(Cl)c(Cl)cc1Cl`: the result was inactive.
As for `CC(=O)/C=C/c1ccccc1`, the AC50 is 20 µM (active).
Consider `O=[N+]([O-])C=Cc1ccccc1`, for which the AC50 is 5.05 µM (active).
In the case of `CC(C)(c1cc(Cl)c(O)c(Cl)c1)c1cc(Cl)c(O)c(Cl)c1`, the outcome was inactive.
As to `CCC(C)c1cc([N+](=O)[O-])cc([N+](=O)[O-])c1OC(=O)C=C(C)C` (stereo not given), the AC50 was 29.3 µM (active).
On the same count and under the same terms, the same measure for `Cc1ccc(OP(=O)(Oc2ccc(C)cc2)Oc2ccc(C)cc2)cc1` (tested in a mixture with another compound): 24.6 µM (active).
Regarding `C=CC(=O)OCC(CC)CCCC` (stereo not given), the result was inactive.
Consider `C=CCN(CC=C)C(=O)C(Cl)Cl`, for which the result was inactive.
Take `CC(C)CCCCCCCOC(=O)c1ccccc1C(=O)OCCCCCCCC(C)C`: the result was inactive.
In the case of `CC1(C)[C@H](C(=O)O[C@H](C#N)c2cccc(Oc3ccccc3)c2)[C@@H]1C=C(Br)Br`, the AC50 was 28.7 µM (active) and 20 µM (active).
For `CNC(=O)Oc1cc(C)c(SC)c(C)c1`, the AC50 is 20 µM (active).
Regarding `Clc1ccc(-c2ccccc2)cc1`, the result was inactive.
On to `O=C(O)CCCc1ccc(N(CCCl)CCCl)cc1`, for which the AC50 is 20 µM (active) and 15.2 µM (active).
In the case of `O=C1C=CC(=O)C=C1`, the AC50 is 29.2 µM (active).
On to `CC(C)(C)C(=O)CCl`, for which the outcome was inactive.
Turning to `CCCOC(=O)c1ccccc1C(=O)OCCC`, the result was inactive.
For the compound `O=C1C(Cl)=C(Cl)C(=O)C(Cl)=C1Cl`, the AC50 is 28.8 µM (active).
Regarding `CC(C)(C)C(O)C(Oc1ccc(-c2ccccc2)cc1)n1cncn1` (stereo not given), the result was inactive.
As to `CC(C)CCCCCCCOP(=O)(Oc1ccccc1)Oc1ccccc1`, the AC50 was 25.5 µM (active).
